This is part of a sample that, as a whole, favours compounds with a hit. Of some 83,000 tested, about 20% had one in any assay.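 Testing used 96-well plates and a 48-hour single-concentration exposure. Example: -40 means 40% of the starting cells died.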 Calls of active or inactive are those of the source. Rule for the calls: active = growth percent below 10; inactive = the rest.
system: MDA-MB-231 breast; test: NCI-60 one-dose screen, 48 h (100 = growth as untreated, 0 = no growth, -100 = all killed); conditions: 10 µM unless noted

Row | SMILES | growth
1 | Cc1cc(=O)oc2cc(OCCCOc3ccc(/C=C/C(=O)Nc4ccc(Cl)cc4)cc3)ccc12 | 69.7% (inactive)
2 | O=C(c1ccc(Cl)cc1)C1[C@H](c2ccc(Cl)cc2)[C@@H](c2ccccc2)NC12C(=O)Nc1ccc(Br)cc12 (stereo partly drawn) | 37.2% (inactive)
3 | C[C@@H](Nc1c(C#N)cnc2ccc(-c3cnc(N)nc3)cc12)c1ccccc1 | 17.9% (inactive)
4 | CCN1C(=S)N(CC)C2C1NN=C1SC(c3ccccc3)=CC(=O)N12 (stereo not drawn) | 94% (inactive)
5 | CC(C)(O)c1cncc(-c2ccc3ncnc(N4CCc5cc(F)c(Cl)cc54)c3c2)c1 | 30.3% (inactive)
6 | CC(C)(C)Nc1nc2c(OCCc3ccccc3)cccn2c1-c1ccccc1Cl | -32.6% (active)
7 | COc1ccc(/C=N/NC(=O)c2[nH]c3ccc(Br)cc3c2-c2ccccc2)s1 | 3.89% (active)
8 | OC1CCN(CCCOc2c3ccccc3nc3c2oc2ccc(Cl)cc23)CC1 | 17% (inactive)
9 | Cc1sc2c(c1C)c(=O)nc1c(-c3nc(-c4ccc(F)cc4)no3)n[nH]n12 | 95.5% (inactive)
10 | CC(C)(C)Nc1nc2c(OCCc3ccccc3)cccn2c1-c1cccc(F)c1 | -40.9% (active)

system: RXF 393 renal; test: as above; conditions: 10 µM unless noted

Row | SMILES | growth
11 | CCOC(=O)c1c(Nc2ccccc2)nn2c(N)c(C#N)c(-c3ccccc3)nc12 | 68.3% (inactive)
12 | COC(=O)c1ccc(NC(=S)N2CCc3ccc([N+](=O)[O-])cc3C2)cc1O | 110% (inactive)
13 | CCCC(=O)NC(c1cccc(N(C)C)c1)c1cc(C)c2cccnc2c1O (stereo not drawn) | 82.1% (inactive)
14 | COc1cc(/C=C/C(=O)c2cc(OC)c(OC)c(OC)c2)ccc1Oc1nc(NCCO)nc(N2CCOCC2)n1 | -25.7% (active)
15 | CS(=O)(=O)c1ccc(-n2cc(/C=C/C(=O)c3ccc(NC(=O)CO[N+](=O)[O-])cc3)c(-c3ccc(Cl)cc3)n2)cc1 | 86.8% (inactive)
16 | Cc1cc2nc3c4cc(Cl)ccc4n(CC(=O)NCCN(C)C)c3nc2cc1C | 61.1% (inactive)
17 | Cc1cc2nc3c4cc(Cl)ccc4n(CC(=S)NCCN(C)C)c3nc2cc1C | -67.8% (active)
18 | NS(=O)(=O)c1ccc(Nc2nc(SCC(=O)c3ccc(Cl)cc3)nc3ccccc23)cc1 | 103% (inactive)
19 | Clc1ccc2oc3c(NCCCN4CCOCC4)c4ccccc4nc3c2c1 | 13.9% (inactive)
20 | Cc1ccc(/C=C/c2nn3c(-c4ccco4)nnc3s2)cc1C | 112% (inactive)
21 | N=C1CC(=O)NN1C(=O)CSc1nc2sc3c(c2c(=O)n1-c1ccc(Cl)cc1)CCCC3 | 119% (inactive)
22 | O=C(NNc1nc2cc(F)ccc2n2c(CN3CC4(COC4)C3)ccc12)c1cnccn1 | 39.2% (inactive)
23 | COc1cc2nc(-c3ccc(C)cc3)cc(OCCCNCC3CCCO3)c2cc1OC (stereo not drawn) | 59.6% (inactive)
24 | CS(=O)(=O)c1ccc(-c2nc3ccccn3c2C=Nc2ccc(Cl)cc2)cc1 | 105% (inactive)
25 | C#Cc1nc(C2=C(C)C(=O)/C(=N/OC(C)=O)C2)cs1 | 85.1% (inactive)
26 | CSCCC(C(=O)O)N1C(=O)/C(=C/c2ccc(O)c(O)c2)SC1=S (stereo not drawn) | 125% (inactive)
27 | CC(=NNc1ncnc2ccccc12)c1ccc(S(C)(=O)=O)cc1 | 114% (inactive)
28 | Nc1c(C(=O)c2ccc(Br)cc2)oc2nc(-c3cnccn3)cc(-c3cccs3)c12 | 96.6% (inactive)
29 | COc1cc(-c2nc3ccc(-c4nnc(SCC(=O)Nc5ccc(C(C)=O)cc5)o4)cc3[nH]2)cc(OC)c1OC | 116% (inactive)
30 | N#Cc1nc(-c2ccccc2)oc1S(N)(=O)=O | 45.8% (inactive)
31 | O=C(CN1C(=O)/C(=C/c2ccccc2)SC1=S)N1CCOCC1 | 105% (inactive)
32 | Nc1ncc(-c2ccc3ncnc(N4CCc5cc(F)c(Cl)cc54)c3c2)cc1CO | -26.6% (active)
33 | Cc1ccc(C(=O)Nc2cccc(C(F)(F)F)c2)cc1Nc1nc(-c2cnccn2)nc2c1cnn2C | 78% (inactive)
34 | Clc1ccc2c(NCCCn3ccnc3)c3oc4ccc(Cl)cc4c3nc2c1 | 55.4% (inactive)
35 | CN(C)CCCNc1c2ccc(Cl)cc2nc2c1oc1ccc(Cl)cc12 | -80.8% (active)
36 | O=C(N/N=C/c1ccc[nH]1)c1[nH]c2ccc(Br)cc2c1-c1ccccc1 | 53.2% (inactive)
37 | C#Cc1nc(C2=C(C)/C(=N/OCc3ccccc3)CC2)cs1 | 33.6% (inactive)
38 | N#Cc1ccc(C(=O)CSc2nc(Nc3ccc(S(N)(=O)=O)cc3)c3ccccc3n2)cc1 | 109% (inactive)

Reference: PubChem BioAssay (NCI)
